{
  "source": "PubChem BioAssay (Tox21)",
  "note": "Where “and” joins values, the source holds several entries; their conditions need not be identical. Equal values may be shown once. Results filed as inconclusive are left out. Calls of active or inactive are those of the source. Calls follow the shape of the dose curve; as a rule, active = well fitted cell-killing curve with a large enough effect in the repeat runs; inconclusive = weak or mixed curves, or effect the other way; inactive = flat fitted curve, though single readings scatter. % is scaled to controls: 0 for no effect and ±100 for the full control effect; potency is read from the fitted curve at half-maximal effect.",
  "data": [
    {"experiment": "cAMP Responsive Elements (CRE) small molecule antagonists, cell-based qHTS assay: qHTS cell viability counter screen (AID 2060913); also: nearly all actives have a fitted effect of over 40% in size", "details": "CRE-bla HEK293T viability, CellTiter-Glo luminescence, 5 h; series mostly up to 92.4 µM; viability change, negative = cytotoxic: at the top concentration", "method_in_brief": "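Viability of NKH477-stimulated (0.25 uM final) CRE-bla HEK293T cells is measured by CellTiter-Glo luminescence following 3 hrs compound exposure at 37 C.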", "values": [
      {"smiles": "O=C1c2ccccc2C(=O)C1C(=O)C(c1ccccc1)c1ccc(Cl)cc1", "note": "(stereo not given)", "viability change, negative = cytotoxic": "-15% (inactive)"},
      {"smiles": "Nc1ccc(-c2ccc(N)cc2)cc1", "Potency": "inactive"},
      {"smiles": "CCCCC(CC)COC(=O)c1ccccc1C(=O)OCC(CC)CCCC", "note": "(stereo not given)", "viability change, negative = cytotoxic": "-0.216% (inactive)"},
      {"smiles": "N#Cc1c(Cl)cccc1Cl", "viability change, negative = cytotoxic": "-3.24% (inactive)"},
      {"smiles": "CCCN(CCC)c1c([N+](=O)[O-])cc(S(N)(=O)=O)cc1[N+](=O)[O-]", "Potency": "43 µM (active)"},
      {"smiles": "CC(C)(COCC1CO1)COCC1CO1", "note": "(stereo not given)", "viability change, negative = cytotoxic": "3.16% (inactive)"},
      {"smiles": "O=c1c2ccccc2c(=O)c2c1cc(Cl)c1[nH]c3c([nH]c12)c(Cl)cc1c(=O)c2ccccc2c(=O)c13", "viability change, negative = cytotoxic": "1.78% (inactive)"},
      {"smiles": "Oc1ccc2ccc3cccc4ccc1c2c34", "viability change, negative = cytotoxic": "0.136% (inactive)"},
      {"smiles": "NC(=O)C(Cl)Cl", "viability change, negative = cytotoxic": "-8.37% (inactive)"},
      {"smiles": "CN=CNc1ccc(C)cc1C", "viability change, negative = cytotoxic": "4.89% (inactive)"},
      {"smiles": "Clc1ccc(C(c2ccccc2Cl)C(Cl)(Cl)Cl)cc1", "note": "(stereo not given)", "viability change, negative = cytotoxic": "-19.3% (inactive)"},
      {"smiles": "COc1ccc2c(c1OC)CN1CCc3cc4c(cc3C1C2)OCO4", "note": "(stereo not given)", "viability change, negative = cytotoxic": "-4.17% [at 42.5 µM] (inactive)"},
      {"smiles": "COC(=O)c1ccccc1S(=O)(=O)NC(=O)Nc1nc(C)cc(C)n1", "viability change, negative = cytotoxic": "7.07% (inactive)"},
      {"smiles": "COc1nn(CSP(=S)(OC)OC)c(=O)s1", "viability change, negative = cytotoxic": "-10.4% (inactive)"},
      {"smiles": "O.O.O.O.O.O.O.O=S(=O)([O-])[O-].[Co+2]", "viability change, negative = cytotoxic": "15.2% (inactive)"},
      {"smiles": "Clc1ccc(C(c2ccc(Cl)cc2)C(Cl)(Cl)Cl)cc1", "Potency": "inactive"},
      {"smiles": "C=CC1CC=CCC1", "note": "(stereo not given)", "viability change, negative = cytotoxic": "1.52% (inactive)"},
      {"smiles": "CC(C)Oc1cccc(NC(=O)c2ccccc2C(F)(F)F)c1", "viability change, negative = cytotoxic": "0.493% (inactive)"},
      {"smiles": "Cc1cc(C)cc(OP(=O)(Oc2cc(C)cc(C)c2)Oc2cc(C)cc(C)c2)c1", "viability change, negative = cytotoxic": "-22.5% (inactive)"},
      {"smiles": "CC(C)CC(C)N", "note": "(stereo not given)", "viability change, negative = cytotoxic": "-1.38% (inactive)"},
      {"smiles": "Cc1c(COC(=O)[C@@H]2[C@H](/C=C(\\Cl)C(F)(F)F)C2(C)C)cccc1-c1ccccc1", "Potency": "inactive"},
      {"smiles": "Nc1ccc(Sc2ccc(N)cc2)cc1", "viability change, negative = cytotoxic": "4.2% (inactive)"},
      {"smiles": "CCCCCC[N+](=O)[O-]", "viability change, negative = cytotoxic": "-9.41% (inactive)"},
      {"smiles": "Nc1c(Cl)c(Cl)c(Cl)c(Cl)c1Cl", "viability change, negative = cytotoxic": "-4.03% (inactive)"},
      {"smiles": "CCCCCCCC[N+](C)(CCCCCCCC)CCCCCCCC", "Potency": "8.62 µM (active) and 48.6 µM (active)"},
      {"smiles": "C[N+](C)(C)CC1CO1", "note": "(stereo not given)", "viability change, negative = cytotoxic": "-0.498% (inactive)"},
      {"smiles": "CC(=O)CCc1ccc2c(c1)OCO2", "viability change, negative = cytotoxic": "14.4% (inactive)"},
      {"smiles": "[Hg+2].[I-].[I-]", "Potency": "54.5 µM (active)"},
      {"smiles": "O=C(CCl)NCO", "viability change, negative = cytotoxic": "4.02% (inactive)"},
      {"smiles": "Clc1ccc(CCC(Cn2ccnc2)Sc2c(Cl)cccc2Cl)cc1", "note": "(stereo not given)", "viability change, negative = cytotoxic": "-13.5% [at 42.5 µM] (inactive)"},
      {"smiles": "CC1(C)C(C=C(Cl)Cl)C1C(=O)OC(C#N)c1cccc(Oc2ccccc2)c1", "note": "(stereo not given)", "Potency": "inactive"},
      {"smiles": "CC(Cc1ccccc1)NCc1ccccc1Cl", "note": "(stereo not given)", "viability change, negative = cytotoxic": "-3.12% [at 42.5 µM] (inactive)"},
      {"smiles": "COP(=O)(OC)OC=C(Cl)Cl", "Potency": "inactive"},
      {"smiles": "CN(CCO)CCO", "viability change, negative = cytotoxic": "-7.82% (inactive)"},
      {"smiles": "Fc1cc(Br)ccc1CBr", "viability change, negative = cytotoxic": "-4.96% [at 42.5 µM] (inactive)"},
      {"smiles": "COP(=O)(O)OC", "viability change, negative = cytotoxic": "1.69% (inactive)"},
      {"smiles": "O=C(Cl)OCc1ccccc1", "viability change, negative = cytotoxic": "3.66% (inactive)"},
      {"smiles": "C=CCN1CC[C@]23c4c5ccc(O)c4O[C@H]2C(=O)CC[C@@]3(O)[C@H]1C5", "viability change, negative = cytotoxic": "7.51% [at 42.5 µM] (inactive)"},
      {"smiles": "O=C(O)c1nn(Cc2ccc(Cl)cc2Cl)c2ccccc12", "Potency": "inactive"},
      {"smiles": "COc1cc(Cl)c(OC)cc1Cl", "viability change, negative = cytotoxic": "-2.26% (inactive)"}
    ]}
  ]
}
